Pf growth 48h: P. falciparum growth inhibition at 48 hours (one generation); P. falciparum luciferase growth in erythrocytes, 48 h; Potency, µM (doses to about 28.7 µM), without a hit: top-dose activity change, negative = inhibition, hits mostly inhibitors; actives 5.9% (n = 310,000); AID 504832; note: potency is the fitted concentration of half-maximal effect; % is set by controls: 0 for no effect and ±100 for the full control effect
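Firefly luciferase activity from engineered P. falciparum reports growth; inhibitors lower the luminescent signal. Cultures contained 2% hematocrit erythrocytes at 0.1% final parasitemia.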
Giardia FBPA inh: Giardia lamblia aldolase inhibition. actives 0.71% (n = 290,000). Potency, µM (series often up to 59.6 µM), without a hit: at the top dose activity, negative = inhibition, hits mostly inhibitors. purified Giardia FBPA; note: potency is the fitted concentration of half-maximal effect; % is set by controls: 0 for no effect and ±100 for the full control effect; nearly all actives have a fitted effect of over 55% in size
Target sequence (A8B2U2 whole entry, looked up): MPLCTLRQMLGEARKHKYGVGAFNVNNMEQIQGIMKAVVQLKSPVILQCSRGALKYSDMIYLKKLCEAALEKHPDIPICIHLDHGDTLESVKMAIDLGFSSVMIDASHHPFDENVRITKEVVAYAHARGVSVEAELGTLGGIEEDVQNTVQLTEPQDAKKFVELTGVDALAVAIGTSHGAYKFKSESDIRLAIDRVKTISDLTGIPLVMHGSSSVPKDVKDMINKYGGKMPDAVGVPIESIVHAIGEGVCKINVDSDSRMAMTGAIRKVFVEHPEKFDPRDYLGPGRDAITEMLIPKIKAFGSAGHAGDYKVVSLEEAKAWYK
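40 nM FBPA preincubated 10 min at RT with compound (up to 57.5 uM final), then substrate plus GAPDH/TPI/NAD/arsenate coupling and diaphorase/resazurin added. Fluorescence read after 20 min at RT, 525/598 nm.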
Pf growth 96h: P. falciparum growth inhibition at 96 hour, primary screen for plastid delayed-death inhibitors | P. falciparum luciferase reporter growth, 96 h | Potency, µM (top dose mostly 28.7 µM), for the others: at the highest dose activity change, negative = inhibition, actives largely listed as inhibitors | actives 6.9% (n = 320,000) | AID 504834; note: potency is the fitted concentration of half-maximal effect; % is set by controls: 0 for no effect and ±100 for the full control effect
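Luminescence readout: decreased luciferase signal marks inhibited growth of reporter-expressing P. falciparum in infected red cells (2% hematocrit, 0.05% parasitemia final), exposed to compound two generations (96 h, 37 C, 5% CO2).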
Shiga inhibitor: Shiga toxin inhibition; Vero cells, Shiga toxin protein synthesis inhibition reporter; inhibition, % at 38.7 µM; actives 9.2% (n = 290,000); AID 2315; in the data active = inhibition mostly above about 28%, no sharp cut-off; inactive = mostly below about 43%; note: 0% is about no effect
NS1 inh: inhibitors of influenza NS1 protein function. actives 0.4% (n = 270,000). Potency, µM (top dose mostly 46.1 µM), for the others: top-dose activity, positive = more growth. AID 2326; calls by dose curve; note: potency is the fitted concentration of half-maximal effect; actives are rising curves; nearly all actives have a fitted effect of over 50% in size
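Growth recovery, yeast-based: influenza A NS1 expressed in S. cerevisiae causes slow growth, and suppressors are detected by OD600. The parent strain without NS1 is used as positive control.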
CHX counter: counter-screen hit for Shiga toxin inhibitors, cycloheximide. actives 12% (n = 300,000). max response, %. cell reporter, cycloheximide protein synthesis inhibition counterscreen. AID 2314; in the data active = max response mostly above about 13%, no sharp cut-off; inactive = mostly below about 14%; note: read at 38.3 µM for the half of the compounds with a filed dose; 0% is about no effect
* marks the source's active call; other numbers are inactive results; ? = inconclusive; · = no result given; + = active, no number. The list is not random: actives were taken first. Their share in the collection is about 21%. Unless noted, calls come from the whole dose curve; as a rule, active = well fitted curve in the direction sought with a large enough effect; inconclusive = small, poorly fitted or top-dose-only effect, or another doubt; inactive = no such curve, though single readings can be large; an effect the other way counts as inactive or inconclusive.

SMILES	Pf growth 48h	Giardia FBPA inh	Pf growth 96h	Shiga inhibitor	NS1 inh	CHX counter
Cc1[nH]c2ccccc2c1CCNC(=O)c1ccc2nccnc2c1	1.6%	-3.1%	-4.8%	·	7.5%	14.7*
O=C1CC(N2CCN(c3ncccn3)CC2)C(=O)N1CCc1ccccc1 (stereo not given)	15.6%	0.6%	?	12.1	1.5%	6.8
COc1ccc(NC(=O)C(CCCCNC(=O)OC(C)(C)C)NC(=O)OCc2ccccc2)cc1 (stereo not given)	?	3.3%	0.586µM*	-2.4	-2.3%	-2.9
CCN(CC)S(=O)(=O)c1ccc(N/N=C(\C)c2ccc(OC)cc2O)nc1	13.1µM*	-22.1%	?	10.4	-39.7%	-1.4
CCCc1nn2c(=O)cc(COc3ccc(NC(=O)c4ccco4)cc3)nc2s1	20.9%	·	?	-3.6	-0.6%	0.6
Cc1ccc(-c2onc3ccc(C4OCCO4)cc23)cc1	319.0%	1.5%	?	71.4*	·	14.0*
C=CCN(c1ccc(C(=O)NC(C)C)cc1)S(C)(=O)=O	16.9%	-1.2%	·	-26.1	-0.6%	0.6
Cc1ccc(C)c2sc(NC(=O)c3ccc(N4CCCCC4)c([N+](=O)[O-])c3)nc12	2.62µM*	-0.2%	?	34.8	6.0%	-1.6
CC(C)(C)OC(=O)N1CCN(C(=O)c2[nH]cnc2C(=O)N[C@@H](Cc2ccccc2)C(=O)OCc2ccccc2)CC1	?	-22.5%	?	10.7	-34.8%	5.8
CC(NC(=O)CCNC(=O)c1ccc(Br)cc1)c1ccc(-n2ccnc2)cc1 (stereo not given)	?	·	-23.1%	·	·	·
Cc1cc(NC(=O)c2ccc(Cl)cc2)c(C)cc1O	11.4%	0.8%	25.8%	65.5	-2.1%	12.7
CCCCN(C(=O)c1cc(S(=O)(=O)N2CCCCCC2)ccc1OC)c1c(N)n(CCC)c(=O)[nH]c1=O	?	·	-6.7%	·	·	·
CCOc1cc(/C=C(\C#N)C(=O)Nc2ccccn2)ccc1O	32.3%	?	13.6%	44.5	-23.1%	12.8*
O=C1NC(=O)N(c2ccc(Cl)cc2)C(=O)/C1=C/c1coc2ccc(O)cc2c1=O	-0.4%	-4.5%	24.9%	6.1	1.9%	6.0
COc1ccc(NC(=O)CSc2ccccc2)c(OC)c1	276.3%	-0.4%	?	82.6*	-7.8%	43.0*
O=C(CSc1nnc2ccc(-c3ccc(F)cc3)nn12)N1CCOCC1	34.9%	·	10.6%	·	·	·
Cc1nc(-c2ccc(NS(=O)(=O)c3ccccc3)cc2)cs1	47.0%	-6.1%	34.5%	21.5	·	12.5
Cc1ccc(C(=O)CNc2cccc([N+](=O)[O-])c2)cc1	61.7%	0.7%	11.6%	90.0*	·	38.2*
CSCCC(N)C(=O)NC(CC(C)C)C(=O)NC(Cc1ccccc1)C(=O)O (stereo not given)	·	-7.0%	·	·	·	·
COc1cccc(-c2nc3ccccc3c(=O)o2)c1	·	-9.1%	·	25.4	-4.9%	19.3*
Cc1nn(C(=O)c2cccs2)c(C)c1CN1C(=O)c2ccccc2C1=O	·	4.5%	·	-17.3	1.9%	-3.9
CCNc1nc(N)c(C(=O)c2ccc(Cl)s2)s1	55.9%	3.5%	?	130.4*	-48.9%	44.1*
O=C(Nc1c(F)cc(F)cc1Br)c1cc(-c2ccccc2)on1	50.6%	-1.7%	0.8%	·	8.7%	15.9*
O=C(CSc1nnc(-c2ccncc2)o1)N1CCCCCC1	26.5%	3.0%	-11.2%	33.7	-2.4%	9.9
COc1ccc(C(=O)N2CCOC2CNC(=O)C(=O)NCc2ccc(Cl)cc2)cc1 (stereo not given)	-0.4%	-2.5%	16.5%	10.9	·	-1.9
SMILES	Pf growth 48h	Giardia FBPA inh	Pf growth 96h	Shiga inhibitor	NS1 inh	CHX counter
COc1ccc(CNc2nc(-c3ccc(C(=O)N(C)C)cc3)nc3ccccc23)c(OC)c1	·	-14.2%	·	·	·	·
Cc1ccc(NC(=O)CCCC(=O)O)c(-c2nc3ccccc3[nH]c2=O)c1	10.3%	1.6%	-2.5%	20.9	-4.8%	6.3
COC(=O)c1ccc(CNC(=O)COC(=O)C2CCC(C(C)(C)C)CC2)cc1 (stereo not given)	8.0%	-1.9%	-3.7%	-2.0	10.5%	-2.4
CCCCN(C)C(=S)Nc1ccc2nc3n(c(=O)c2c1)CCCCC3	-12.9%	-23.8%	-19.8%	22.9	0.6%	1.6
O=C(/C=N/O)Nc1cccnc1	-5.3%	-2.1%	?	18.4	3.3%	-2.5
CC(C)CC(=O)NC(=S)NNC(=O)c1ccc(NC(=O)C2CCCCC2)cc1	?	5.4%	13.1µM*	-4.6	-19.8%	-0.7
O=C(NCCCN1CCOCC1)c1ccc2c(=O)n(Cc3ccc(Cl)cc3)c(=S)[nH]c2c1	?	-24.2%	?	4.4	-3.8%	-4.7
CC1=C/C(=N\OC(=O)/C=C/c2ccccc2)C(C)=CC1=O	7.6%	-19.1%	?	-7.4	?	-3.7
CCC(C)(C)n1nnnc1C(c1cc2cc(C)cc(C)c2[nH]c1=O)N1CCN(C(=O)c2ccco2)CC1 (stereo not given)	?	-0.4%	1.65µM*	33.3	18.8%	-2.5
O=C(Nc1cc(Cl)ccc1Cl)C1Cc2ccccc2O/C1=N\O (stereo not given)	-0.2%	4.0%	7.0%	13.5	-4.7%	-0.2
Cc1cn([C@@H](CCCCNC(=O)OC(C)(C)C)C(=O)NCCCCCCCCCCC(=O)N2CCN(C(=O)OC(C)(C)C)CC2)nn1	2.62µM*	·	5.22µM*	·	·	·
COc1cc(OC)c(OC)cc1/C=C1\Oc2cc(OCC(=O)N3Cc4ccccc4C[C@H]3C(=O)O)ccc2C1=O	?	?	?	19.2	-12.8%	-2.4
CSCC[C@H](NC(=O)OCc1ccccc1)C(=O)O	12.5%	12.2%	·	-14.8	3.6%	7.0
CC(=O)Nc1ccc(N(C(=O)CNC(=O)c2ccco2)C(C(=O)NCc2ccco2)c2ccccc2F)cc1 (stereo not given)	-6.5%	1.8%	51.9%	5.4	3.7%	-0.8
O=C(N/N=C/C1CC=CCC1)c1ccc(O)cc1O (stereo not given)	5.3%	-3.6%	44.7%	34.2	4.9%	71.4*
CC(NC(=O)c1ccc(NC(=O)CC2SC(N3CCCC3)=NC2=O)cc1)c1ccc(S(N)(=O)=O)cc1 (stereo not given)	-25.6%	·	-22.9%	·	·	·
CC[C@@]12C(=O)N(c3ccccc3)C(=O)N1[C@H](c1cccc(C)c1)[C@@H]1C(=O)N(Cc3ccccc3)C(=O)[C@@H]12	?	-3.8%	6.57µM*	0.5	-4.5%	-2.0
CCn1nc(C)c(Br)c1-c1nc(-c2cccc(C)c2)no1	10.6%	0.2%	50.4%	0.6	1.1%	11.4
Cc1ccc(NC(=O)Nc2ccc(S(N)(=O)=O)cc2)cc1	31.2%	0.0%	10.7%	49.3*	·	30.1*
C=CCN1CCN(c2nc3ccccc3nc2C#N)CC1	·	-0.1%	·	·	·	·
Cc1ccc(S(=O)(=O)Cc2nnnn2-c2ccccc2)cc1	-4.5%	-5.7%	6.57µM*	-6.1	4.4%	-3.5
COC(=O)Nc1nc2c(s1)CCCC2	46.4%	2.4%	·	35.5*	0.7%	28.1*
COCCOC(=O)c1[nH]c2c(c1C)C(=O)C(C(=O)OC)C(C)C2 (stereo not given)	·	?	?	74.0*	?	33.7*
CCCOc1ccc(NC(=O)CCC(=O)NC(C)c2ccccc2)cc1 (stereo not given)	-6.5%	1.0%	-30.8%	-6.4	-9.0%	-1.5
O=C(NCC(=O)N1CCN(c2ccccc2)CC1)c1ccccc1	62.8%	1.4%	38.4%	53.4*	3.2%	10.7*

Screens deposited in PubChem BioAssay by National Center for Advancing Translational Sciences (NCATS).
